Our source for the Potency, activity change, negative = inhibition and outcome values is PubChem BioAssay (NCATS).

Assay [1] has as its target Tumor susceptibility gene 101 protein (Homo sapiens) (UniProt Q99816). Nature of the assay: qHTS Assay for Iinhibitors of HIV-1 Budding by Blocking the Interaction of PTAP/TSG101: Hit Validation (AID 651600). Further: potency means the concentration at half of the fitted maximal effect; nearly all actives have a fitted effect of over 70% in size. The procedure, abridged:
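Measuring PTAP–Tsg101 interaction by FP: protein at 10 uM and fluorescent peptide at 50 nM (final), buffer 10 mM HEPES pH 7.5 with 0.15 M NaCl, 3 mM EDTA, 0.1 mM TCEP, 0.01% Tween 20; 20 min incubation, r.t.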
(In qHTS, concentration-response curves come from the screen itself.)

The target of assay [2] is Rap guanine nucleotide exchange factor 3 (Homo sapiens) (UniProt O95398). Briefly: Confirmatory qHTS for antagonist of cAMP-regulated guanine nucleotide exchange factor 3 (EPAC1) (AID 1645880). Further: nearly all actives have a fitted effect of over 55% in size. Further: potency means the concentration at half of the fitted maximal effect.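 On activity, negative = inhibition: plate controls were DMSO only for no effect and full effect of the ATA control for full effect.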 Conditions: EPAC1 Rap1B-BODIPY-GDP exchange, fluorescence; activity, negative = inhibition: at 115 µM (top of the series). The procedure, abridged:
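Released BODIPY-GDP fluoresces less than Rap1-bound BODIPY-GDP; the signal is followed at 480/540 nm at 5-min intervals over 30 min, after 5 min at room temperature. Reactions contain 100 nM EPAC1, 250 nM RAP1B-BODIPY-GDP and 50 uM GDP; results are normalized to ATA and DMSO.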

For assay [3] the target is unchanged. Briefly: Confirmatory qHTS for agonist of cAMP-regulated guanine nucleotide exchange factor 3 (EPAC1) (AID 1645881). Further: nearly all actives have a fitted effect of over 75% in size. Further: potency means the concentration at half of the fitted maximal effect.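 On activation: EPAC1 catalysed release of BODIPY-GDP from Rap1B seen as fluorescence loss; 100% = effect of cAMP agonist control.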
Assay [4] has as its target Rap guanine nucleotide exchange factor 4 (Homo sapiens) (UniProt Q8WZA2). Nature of the assay: Confirmatory qHTS for agonist of cAMP-regulated guanine nucleotide exchange factor 4 (EPAC2) (AID 1645884).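 Further: nucleotide exchange releases bodipy-GDP from Rap1 and this lowers its fluorescence; nearly all actives have a fitted effect of over 65% in size.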 Further: potency means the concentration at half of the fitted maximal effect.
Assay [5] shares this target. Nature of the assay: Confirmatory qHTS for antagonist of cAMP-regulated guanine nucleotide exchange factor 4 (EPAC2) (AID 1645885). Further: nearly all actives have a fitted effect of over 25% in size. Further: potency means the concentration at half of the fitted maximal effect. On activity change, negative = inhibition: on the % scale 0 is the no-effect control and ±100 the full control effect.
Assay [6] concerns the target Rap guanine nucleotide exchange factor 3 (Homo sapiens) (UniProt O95398). Briefly: Counterscreen qHTS for agonist of cAMP-regulated guanine nucleotide exchange factor 3 (EPAC1) (AID 1645889). Further: potency means the concentration at half of the fitted maximal effect; nearly all actives have a fitted effect of over 40% in size. The method in brief: (§1)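 Measured: fluorescence of BODIPY-GDP bound to Rap1B, which falls as exchange proceeds. Conditions include 50 uM competing GDP, 5 and 30 min reads, and a later cAMP challenge for antagonist detection.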

For assay [7] the target is unchanged. Briefly: Counterscreen qHTS for antagonist of cAMP-regulated guanine nucleotide exchange factor 3 (EPAC1) (AID 1645888). Further: % of control where 0% means no effect. The method in brief:
as §1
(A counterscreen serves to expose hits that act by an unwanted route or on another target.)

The nature of assay [8]: AP1 Signaling Pathway (AID 357; active means well fitted curve in either direction with a large enough effect, not every such curve was filed as active; further: on the % scale 0 is the no-effect control and ±100 the full control effect). Conditions: ME-180 (cervical carcinoma) AP-1-bla reporter, EGF-induced, beta-lactamase ratio, 5 h; at 7.69 µM (top of the series) unless noted. The method in brief: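 AP-1-bla ME-180 cells with beta-lactamase reporter under AP-1 response element, stimulated with EC50 EGF; compounds titrated, 5 hours at 37 degrees Celsius. CCF4 read at 460/530 nm ratio; positive and negative modulators judged by AC50.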

The target in assay [9] is Cytochrome P450 1A2 (Homo sapiens) (UniProt P05177). Nature of the assay: p450-cyp1a2 (AID 410; calls by dose curve; further: potency means the concentration at half of the fitted maximal effect). The method in brief:
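Read-out is luminescence from luciferin produced by CYP1A2 demethylation of Luciferin-ME (100uM, at Km). Detection reagent stopped the 60 min NADPH-dependent reaction; signals were normalized to 57 uM furafylline.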

The nature of assay [10]: NFAT Signaling Pathway (AID 444; active means well fitted curve in either direction with a large enough effect, not every such curve was filed as active;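 further: carbachol stimulus at about its EC50 of 1 µM final; on the % scale 0 is the no-effect control and ±100 the full control effect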). Conditions: Jurkat NFAT-bla M1, carbachol, beta-lactamase ratio, 5 h; at 7.69 µM (top of the series) unless noted. The method in brief: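 Jurkat cells carrying an NFAT-driven β-lactamase reporter and co-transfected muscarinic M1 receptor were treated with compound plus carbachol (1 uM final, an EC50 level) for 5 h at 37 °C. CCF4 loading followed for 1 h at RT; 460/530 nm ratio gave %activity.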

Assay [11] in a line: Stat Signaling Pathway (AID 446; active means well fitted curve in either direction with a large enough effect, not every such curve was filed as active;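 further: ME-180 cervical cancer cells given 40 pM IL-6 alongside compound; SIE-controlled beta-lactamase reporter measured as 460/530 nm FRET emission ratio; on the % scale 0 is the no-effect control and ±100 the full control effect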). The procedure, abridged: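 Emission at 460 and 530 nm (excitation 405 nm) reports SIE-controlled beta-lactamase in ME-180 cells. Cells received compound with 40 pM IL-6 for 5 hrs at 37 C; data scaled between 300 pM IL-6 and 125 nM JAK-inhibitor controls.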
For assay [12], the target named is Glucocorticoid receptor (Homo sapiens) (UniProt P04150). Nature of the assay: GR-GFP Redistribution (AID 450;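 active means compounds whose dose series gives a full or clear partial fitted curve of increased nuclear translocation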; further: potency means the concentration at half of the fitted maximal effect). Conditions: U2OS GR-GFP nuclear translocation, laser cytometry, 2 h.
Sequence of Glucocorticoid receptor (Homo sapiens) (P04150 whole entry, looked up, the tested form may be a part): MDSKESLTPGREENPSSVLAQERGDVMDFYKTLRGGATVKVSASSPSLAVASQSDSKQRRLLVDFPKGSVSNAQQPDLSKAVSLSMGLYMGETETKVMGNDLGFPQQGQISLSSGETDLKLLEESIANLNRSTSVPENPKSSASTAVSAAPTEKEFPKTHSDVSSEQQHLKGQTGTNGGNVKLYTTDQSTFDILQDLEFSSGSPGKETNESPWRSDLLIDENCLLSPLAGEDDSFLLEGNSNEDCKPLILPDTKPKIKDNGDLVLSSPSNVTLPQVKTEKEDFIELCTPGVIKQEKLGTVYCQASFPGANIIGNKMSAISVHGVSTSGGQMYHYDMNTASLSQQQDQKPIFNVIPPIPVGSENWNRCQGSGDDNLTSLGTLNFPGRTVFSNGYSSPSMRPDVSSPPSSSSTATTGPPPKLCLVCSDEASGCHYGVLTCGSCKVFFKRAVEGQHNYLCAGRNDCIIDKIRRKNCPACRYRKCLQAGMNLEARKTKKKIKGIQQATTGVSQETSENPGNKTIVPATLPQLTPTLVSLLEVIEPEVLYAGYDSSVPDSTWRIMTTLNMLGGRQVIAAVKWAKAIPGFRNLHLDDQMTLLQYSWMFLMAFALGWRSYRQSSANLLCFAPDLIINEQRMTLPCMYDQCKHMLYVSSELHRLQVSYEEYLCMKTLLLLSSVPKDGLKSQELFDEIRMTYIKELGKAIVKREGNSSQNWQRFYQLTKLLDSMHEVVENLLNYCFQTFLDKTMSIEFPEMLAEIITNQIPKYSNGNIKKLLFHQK
For assay [13] the target is unchanged. Briefly: GR-EFC Redistribution (AID 451; calls by dose curve; further: potency means the concentration at half of the fitted maximal effect). Conditions: CHO-K1 GR-EFC translocation, beta-gal luminescence, 2 h. The procedure, abridged: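 CHO-K1 cells stably expressing nuclear-localized β-gal enzyme acceptor and GR fused C-terminally to the enzyme donor fragment; ligand-driven nuclear translocation restores β-gal by complementation. Compounds titrated up to 46 uM final, 2 h at 37 °C; luminescence read.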

Assay [14] has as its target 3',5'-cyclic-AMP phosphodiesterase 4B (Homo sapiens) (UniProt Q07343). Briefly: qHTS Assay for Inhibitors of PDE-IV (AID 607; active means well fitted activation curve with a large enough effect in the main read-out, with a control signal flat, not every such curve was filed as active; further: % of control where 0% means no effect). The procedure, abridged: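 The readout is membrane depolarisation from a cAMP-sensing CNG channel, detected with a potential dye at ex 535/em 590. Cells were HEK293-derived (endogenous PDE-IV) at 1000 cells/well, titrated up to 22.9 uM final.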

Assay [15] deals with Cytochrome P450 3A4 (Homo sapiens) (UniProt P08684). Briefly: qHTS Assay for Activators of Cytochrome P450 3A4 (AID 885). Further: nearly all actives have a fitted effect of over 65% in size. The procedure, abridged: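 Activators are scored by enhanced luminescence from CYP3A4 conversion of luciferin-PPXE (25uM, equal to KM) to luciferin, after 60 min at RT with an NADPH-regenerating system.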
The target in assay [16] is Cytochrome P450 2C19 (Homo sapiens) (UniProt P33261). Nature of the assay: qHTS Assay for Inhibitors and Substrates of Cytochrome P450 2C19 (AID 899). Further: potency means the concentration at half of the fitted maximal effect; nearly all actives have a fitted effect of over 60% in size. The procedure, abridged: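 In 50mM KPO4, the reaction held 5nM enzyme and KM-level (10uM) Luciferin-H EGE; it ran 60 min at 37C after NADPH regeneration and a 10 min compound preincubation. Luminescence values were scaled to 57uM ketoconazole as complete inhibition.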
Sequence of Cytochrome P450 2C19 (Homo sapiens) (P33261 whole entry, looked up): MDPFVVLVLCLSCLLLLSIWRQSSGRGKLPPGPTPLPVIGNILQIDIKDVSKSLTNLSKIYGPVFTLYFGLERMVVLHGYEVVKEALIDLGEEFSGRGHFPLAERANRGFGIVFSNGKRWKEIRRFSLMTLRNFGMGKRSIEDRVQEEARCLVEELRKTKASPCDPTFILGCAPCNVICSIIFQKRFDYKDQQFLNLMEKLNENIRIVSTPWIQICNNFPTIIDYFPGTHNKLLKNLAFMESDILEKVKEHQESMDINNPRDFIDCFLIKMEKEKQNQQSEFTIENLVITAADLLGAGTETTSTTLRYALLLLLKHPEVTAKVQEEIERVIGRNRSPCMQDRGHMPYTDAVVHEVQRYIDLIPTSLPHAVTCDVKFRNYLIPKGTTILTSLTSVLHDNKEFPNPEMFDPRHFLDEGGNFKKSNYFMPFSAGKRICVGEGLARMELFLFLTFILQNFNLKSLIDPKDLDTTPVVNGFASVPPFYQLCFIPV

Assay [17] deals with Dual specificity protein kinase CLK4 (Homo sapiens) (UniProt Q9HAZ1). Nature of the assay: qHTS Assay for Inhibitors of CDC-like Kinase 4 (ADP-Glo Assay) (AID 1771). Further: on the % scale 0 is the no-effect control and ±100 the full control effect; nearly all actives have a fitted effect of over 70% in size. The procedure, abridged: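 In this ADP-Glo format, 1 uM ATP and 100 uM RS peptide served as substrates for 25 nM Clk4 in Mg2+/EGTA/DTT/Triton buffer; reactions ran 1 hr at room temperature before luminescent ADP quantification.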
Sequence of Dual specificity protein kinase CLK4 (Homo sapiens) (Q9HAZ1 whole entry, looked up): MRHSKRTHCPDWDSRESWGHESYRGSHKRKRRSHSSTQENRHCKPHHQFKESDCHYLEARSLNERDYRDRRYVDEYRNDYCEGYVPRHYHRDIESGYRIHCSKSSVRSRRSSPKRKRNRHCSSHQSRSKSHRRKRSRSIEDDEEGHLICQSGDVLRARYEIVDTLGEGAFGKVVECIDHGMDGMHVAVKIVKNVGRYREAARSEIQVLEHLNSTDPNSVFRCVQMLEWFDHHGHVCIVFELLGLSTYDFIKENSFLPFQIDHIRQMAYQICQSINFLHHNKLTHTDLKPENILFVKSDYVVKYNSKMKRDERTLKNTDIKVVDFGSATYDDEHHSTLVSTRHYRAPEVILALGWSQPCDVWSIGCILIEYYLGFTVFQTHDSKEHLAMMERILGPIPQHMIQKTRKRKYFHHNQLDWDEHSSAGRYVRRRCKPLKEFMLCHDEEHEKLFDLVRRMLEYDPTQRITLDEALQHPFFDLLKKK

In assay [18] the target is Ubiquitin carboxyl-terminal hydrolase 1 (Homo sapiens) (UniProt O94782). Briefly: Inhibitors of USP1/UAF1: Pilot qHTS (AID 504865).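 Further: rhodamine fluorescence freed from ubiquitin-rhodamine substrate followed over time; top concentration of the series differs between compounds; on the % scale 0 is the no-effect control and ±100 the full control effect; nearly all actives have a fitted effect of over 35% in size.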 The procedure, abridged: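 Enzyme-free wells gave the negative control, while test wells held 1nM USP1/UAF1 preincubated with compound for 15 min at room temperature. Ub-Rho at 150nM final started the reaction, and fluorescence at 480/540 nm was recorded kinetically.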

Assay [19] concerns the target DNA dC->dU-editing enzyme APOBEC-3G (Homo sapiens) (UniProt Q9HC16). Nature of the assay: qHTS for inhibitors of Vif-A3G interactions: Validation (AID 588379). Further: 0% is about no effect. The procedure, abridged: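 Yellow fluorescence (Ex 488, Em 500-530) of Vif-coexpressing HeLa A3G-eYFP cells, scanned by Acumen cytometer, reports blocked A3G degradation. Cells plated at 700/well overnight at 37 deg C before compound addition, then a further overnight compound incubation at 37 deg C.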

Assay [20] addresses Cytochrome P450 2C9 (Homo sapiens) (UniProt P11712). Briefly: qHTS Assay for Inhibitors and Substrates of Cytochrome P450 2C9 (AID 883). Further: potency means the concentration at half of the fitted maximal effect; nearly all actives have a fitted effect of over 60% in size. The procedure, abridged:
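CYP2C9 deoxyluciferin hydroxylation, 37C, 60 min with NADPH regeneration; 10nM enzyme, 100uM Luciferin-H (KM). Glo detection reagent stopped reaction; luminescence normalized to sulphaphenazole (57uM) full inhibition.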

The target in assay [21] is Cytochrome P450 2D6 (Homo sapiens) (UniProt P10635). Nature of the assay: qHTS Assay for Inhibitors and Substrates of Cytochrome P450 2D6 (AID 891). Further: potency means the concentration at half of the fitted maximal effect; nearly all actives have a fitted effect of over 60% in size. The procedure, abridged: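 Luminescent read-out of luciferin formed by 5 nM human CYP2D6 demethylating 30 uM Luciferin-ME EGE (Km level) over 60 min at room temperature after NADPH regeneration addition. Data normalized to full inhibition by 1.43 uM quinidine.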

Assay [22] concerns the target Dual specificity protein kinase CLK4 (Homo sapiens) (UniProt Q9HAZ1). Nature of the assay: qHTS Assay for Inhibitors of CDC-like Kinase 4 (Kinase-Glo Assay) (AID 1770). Further: potency means the concentration at half of the fitted maximal effect; nearly all actives have a fitted effect of over 65% in size. The procedure, abridged:
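Clk4 25 nM, RS peptide 100 uM, ATP 1 uM, pH 7.5 Tris, 10 mM MgCl2, 2.5 mM DTT; 4.5 h RT; ATP depletion read by Kinase-Glo luminescence.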

The target is the same in assay [23]. Nature of the assay: qHTS Assay for Inhibitors of CDC-like Kinase 4 (ADP-FP Assay) (AID 1795).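 Further: recombinant human CLK4 phosphorylating RS repeat peptide at 1 µM ATP; on the % scale 0 is the no-effect control and ±100 the full control effect; nearly all actives have a fitted effect of over 60% in size.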 The procedure, abridged:
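Kinase activity was followed as ADP output, converted from fluorescence polarization with a calibration curve. Reactions ran one hour at low ATP (1 uM) with RS peptide substrate.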

Unmarked numbers belong to inactive results. Records with an inconclusive call do not appear. Activity calls are given as the source filed them. Unless noted, the call rests on the fitted dose curve; in most records, active means well fitted curve in the direction sought with a large enough effect; inconclusive means small, poorly fitted or top-dose-only effect, or another doubt; inactive means no such curve, though single readings can be large; an effect the other way counts as inactive or inconclusive. Some results are limits rather than exact numbers.

Sequence of Rap guanine nucleotide exchange factor 3 (Homo sapiens) (O95398 whole entry, looked up): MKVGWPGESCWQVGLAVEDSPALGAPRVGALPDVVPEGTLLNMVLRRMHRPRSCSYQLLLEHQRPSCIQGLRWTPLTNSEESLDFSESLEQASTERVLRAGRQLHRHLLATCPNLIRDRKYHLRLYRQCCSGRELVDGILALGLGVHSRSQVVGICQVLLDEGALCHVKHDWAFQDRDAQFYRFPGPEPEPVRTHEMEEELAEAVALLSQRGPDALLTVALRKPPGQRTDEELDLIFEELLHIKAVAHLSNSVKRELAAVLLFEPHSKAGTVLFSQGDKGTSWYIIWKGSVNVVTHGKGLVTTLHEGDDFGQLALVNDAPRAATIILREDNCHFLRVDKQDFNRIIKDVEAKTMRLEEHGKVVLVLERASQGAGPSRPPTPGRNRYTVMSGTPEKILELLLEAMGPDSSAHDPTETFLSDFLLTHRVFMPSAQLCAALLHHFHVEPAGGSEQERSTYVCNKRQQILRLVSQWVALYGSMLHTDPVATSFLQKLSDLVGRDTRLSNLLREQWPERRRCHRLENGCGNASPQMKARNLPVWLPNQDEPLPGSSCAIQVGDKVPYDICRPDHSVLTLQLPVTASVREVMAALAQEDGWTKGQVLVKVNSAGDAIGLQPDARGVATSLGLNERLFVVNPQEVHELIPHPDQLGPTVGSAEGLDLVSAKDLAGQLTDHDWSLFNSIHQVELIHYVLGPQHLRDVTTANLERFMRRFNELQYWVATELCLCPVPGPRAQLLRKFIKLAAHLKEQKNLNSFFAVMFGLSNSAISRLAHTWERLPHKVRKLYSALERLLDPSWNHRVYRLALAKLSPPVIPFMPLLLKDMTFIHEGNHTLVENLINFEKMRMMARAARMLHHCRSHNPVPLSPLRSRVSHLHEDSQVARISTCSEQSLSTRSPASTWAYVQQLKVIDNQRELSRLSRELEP
Sequence of Rap guanine nucleotide exchange factor 4 (Homo sapiens) (Q8WZA2 whole entry, looked up): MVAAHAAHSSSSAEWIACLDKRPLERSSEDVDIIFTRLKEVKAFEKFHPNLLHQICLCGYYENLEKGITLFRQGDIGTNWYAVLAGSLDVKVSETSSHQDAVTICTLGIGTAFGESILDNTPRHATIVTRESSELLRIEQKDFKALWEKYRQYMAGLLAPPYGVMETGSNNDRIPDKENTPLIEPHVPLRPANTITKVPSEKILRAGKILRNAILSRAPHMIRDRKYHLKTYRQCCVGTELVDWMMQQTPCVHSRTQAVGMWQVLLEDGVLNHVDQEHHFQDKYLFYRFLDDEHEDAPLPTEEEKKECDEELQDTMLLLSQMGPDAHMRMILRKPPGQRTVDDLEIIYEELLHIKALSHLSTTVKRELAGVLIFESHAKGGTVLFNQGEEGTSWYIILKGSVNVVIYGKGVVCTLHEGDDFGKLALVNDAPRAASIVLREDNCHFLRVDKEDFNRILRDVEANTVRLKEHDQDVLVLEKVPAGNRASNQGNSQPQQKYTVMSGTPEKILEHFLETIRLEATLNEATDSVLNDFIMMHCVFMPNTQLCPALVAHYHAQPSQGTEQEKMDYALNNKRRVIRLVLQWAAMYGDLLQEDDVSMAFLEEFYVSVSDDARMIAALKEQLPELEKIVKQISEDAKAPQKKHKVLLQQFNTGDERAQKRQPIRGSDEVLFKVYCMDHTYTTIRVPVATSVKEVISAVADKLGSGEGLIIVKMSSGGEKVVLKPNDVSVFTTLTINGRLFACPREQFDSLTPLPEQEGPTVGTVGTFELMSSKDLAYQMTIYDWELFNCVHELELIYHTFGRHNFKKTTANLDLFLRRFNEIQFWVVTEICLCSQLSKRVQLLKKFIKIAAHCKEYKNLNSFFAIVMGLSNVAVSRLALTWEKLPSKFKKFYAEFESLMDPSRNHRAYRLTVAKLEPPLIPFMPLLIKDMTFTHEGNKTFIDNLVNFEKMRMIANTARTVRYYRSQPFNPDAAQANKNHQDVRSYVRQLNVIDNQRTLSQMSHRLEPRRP
Sequence of Tumor susceptibility gene 101 protein (Homo sapiens) (Q99816 whole entry, looked up): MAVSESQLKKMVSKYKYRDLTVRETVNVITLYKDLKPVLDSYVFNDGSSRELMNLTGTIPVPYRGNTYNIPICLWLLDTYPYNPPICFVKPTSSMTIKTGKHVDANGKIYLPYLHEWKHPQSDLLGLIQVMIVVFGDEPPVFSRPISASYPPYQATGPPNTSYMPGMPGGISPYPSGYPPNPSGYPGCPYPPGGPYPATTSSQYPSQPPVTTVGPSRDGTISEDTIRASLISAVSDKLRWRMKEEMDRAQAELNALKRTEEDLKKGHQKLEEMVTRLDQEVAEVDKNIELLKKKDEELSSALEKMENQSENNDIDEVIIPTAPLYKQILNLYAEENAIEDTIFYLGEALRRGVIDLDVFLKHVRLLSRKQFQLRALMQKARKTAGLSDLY
Sequence of 3',5'-cyclic-AMP phosphodiesterase 4B (Homo sapiens) (Q07343 whole entry, looked up): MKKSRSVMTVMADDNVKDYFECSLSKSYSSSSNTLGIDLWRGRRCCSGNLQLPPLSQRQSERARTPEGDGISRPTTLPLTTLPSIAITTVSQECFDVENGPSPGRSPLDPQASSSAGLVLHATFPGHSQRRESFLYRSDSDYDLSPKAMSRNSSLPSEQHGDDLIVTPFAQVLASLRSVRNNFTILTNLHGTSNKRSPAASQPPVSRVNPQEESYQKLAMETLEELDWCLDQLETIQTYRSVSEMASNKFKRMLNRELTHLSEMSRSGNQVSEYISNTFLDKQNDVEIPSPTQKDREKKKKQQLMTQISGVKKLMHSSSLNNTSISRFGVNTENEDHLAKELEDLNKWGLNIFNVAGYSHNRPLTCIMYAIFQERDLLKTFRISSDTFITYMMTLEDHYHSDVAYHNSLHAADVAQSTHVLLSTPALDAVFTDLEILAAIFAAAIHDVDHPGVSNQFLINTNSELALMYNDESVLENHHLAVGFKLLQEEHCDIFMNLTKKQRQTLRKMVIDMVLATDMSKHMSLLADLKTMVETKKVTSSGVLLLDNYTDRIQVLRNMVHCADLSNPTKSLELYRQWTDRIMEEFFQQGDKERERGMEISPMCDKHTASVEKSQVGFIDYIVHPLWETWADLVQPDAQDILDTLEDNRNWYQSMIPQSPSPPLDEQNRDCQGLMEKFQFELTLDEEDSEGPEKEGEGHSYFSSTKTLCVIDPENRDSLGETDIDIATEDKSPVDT

Consider `Nc1ccc2cc3[nH]c4cc(N)ccc4c3nc2c1`, for which the Potency is 0.366 µM (active) in assay [1], 100 µM (active) in assay [3], 100 µM (active) in assay [4] and 63.1 µM (active) in assay [6]. Moreover, the Potency entry in assay [2] and in [5] was “inactive” in each case.

`Cc1nn(-c2ccccc2)c(Cl)c1/C=N/Nc1ccc(S(=O)(=O)Nc2ccccc2C(=O)O)cc1[N+](=O)[O-]`: the Potency in [2] was 42.6 µM (active). The Potency entry in [3], in [4] and in [7] was “inactive” each time.

Consider `CC(=O)Nc1ccc(N2C(=O)c3cccc4c(O)ccc(c34)C2=O)cc1`, for which the Potency in assay [1] is 2.31 µM (active); in assay [3] it was 79.4 µM (active); in assay [4], 112 µM (active); in [6], 39.8 µM (active). For the same compound, the Potency result in assay [2] and in assay [5] was “inactive” in each case.

For `CN(C)c1ncc2nc(CCc3ccccc3)c(=O)n(Cc3cccs3)c2n1`, the activity change, negative = inhibition in [8] was 16.2%; in assay [10] it was -16.3%. Further, the Potency in [9] was 1.58 µM (active); in [12], over 9.22 µM; in [13], over 46 µM; in [16] it was 6.31 µM (active). Further, the call in assay [11] and in assay [15] was inactive. The Potency result in assay [14], in assay [17], in assay [18], in [2], in assay [3] and in [4] was “inactive” throughout. For the same compound, the Potency entry in assay [5] was “inactive”.

With `C=C1CCC(O)C/C1=C\C=C1/CCCC2(C)C1CCC2C(C)CCCC(C)C` (stereo not given), the call in assay [19] was inactive. For the same compound, the Potency in assay [2] is 55.9 µM (active); in assay [5] it was 39.3 µM (active). For the same compound, the Potency entry in assay [3] and in [4] was “inactive” throughout.

Consider `Oc1ccc2ccc3cccc[n+]3c2c1`, for which the Potency in assay [1] is 4.11 µM (active); in assay [3] it was 112 µM (active); in assay [4], 100 µM (active); in assay [6], 39.8 µM (active). The Potency result in assay [2] and in assay [5] was “inactive” throughout.

For `O=C(CSc1nc2nn(-c3ccccc3)c(=O)c-2c2n1CCCCC2)c1ccc(O)c(O)c1`, the Potency in assay [2] is 2.39 µM (active). The Potency entry in assay [3], in [4] and in assay [7] was “inactive” throughout.

Turning to `COc1ccc2[nH]cc(CCNc3ncnc4ccc(-c5ccccc5OC)cc34)c2c1`, the results for the activity change, negative = inhibition in assay [8] and in assay [10] were -28.6% and 20.2%, respectively. Moreover, the call in [11] was inactive. For the same compound, the Potency in assay [12] was over 46 µM; in [13] it was over 46 µM; in [20] it was 0.251 µM (active); in [21] it was 3.98 µM (active); in assay [16], 2 µM (active); in assay [22] it was 25.1 µM (active). Also, the Potency entry in assay [14], in [23], in assay [18], in [2], in assay [3] and in assay [4] was “inactive” each time. Besides, the Potency result in [5] was “inactive”.

In the case of `O=C(O)c1ccc(/C=N/Nc2cccc(C(F)(F)F)c2)cc1`, the Potency result in [2], in assay [3], in [4] and in [7] was “inactive” throughout.

Take `COc1ccc(-c2nc(C)ncc2-c2ccc(Cl)cc2)c(O)c1`: the Potency result in [2], in assay [3], in assay [4] and in [7] was “inactive” each time.
